# Inconclusive results are not listed. Activity calls are given as the source filed them. The call rests on the fitted dose curve; in most records, active means well fitted cell-killing curve with a large enough effect; inconclusive means small, poorly fitted or top-dose-only effect, or effect the other way; inactive means no such curve, though single readings can be large or run the other way.
# Experiment: Viability qHTS for spleen associated tyrosine kinase inhibitor (SYKi) drug resistant MV4-11 cells (AID 1963824); further: nearly all actives have a fitted effect of over 35% in size
# Details: SYKi-resistant MV4-11 viability, CellTiter-Glo, 72 h; series mostly up to 45 µM
# In short: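 SYK-inhibitor-resistant MV4-11 AML cells were seeded at 500 per well onto compound and cultured 72 hours (37 °C, 5% CO2). CellTiter-Glo was then added, and after 10 min at room temperature, luminescence gave viability.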
# Potency means the concentration at half of the fitted maximal effect.
row,SMILES,Potency
1,COc1c(C)c2c(c(O)c1C/C=C(\C)CC/C=C(\C)CCC(=O)O)C(=O)OC2,inactive
2,CCCCCCOc1cc2c(cc1N(C)c1ncc(C(=O)O)cn1)C(C)(C)CCC2(C)C,6.51 µM (active)
3,CCNC1(C(N)=O)CN(c2nc(C)nc3c(-c4ccc(Cl)cc4)c(-c4ccccc4Cl)nn23)C1,16.4 µM (active)
4,Cc1cccc(N(C)C(=S)Oc2ccc3c(c2)C2CCC3C2)c1 (centres undefined),inactive
5,C=C(C(=O)OC)[C@@H]1CC=C2C=CC(=O)[C@H](C)[C@@]2(C)C1,18.4 µM (active)
6,COC1C(=O)CCC2(CO2)C1(O)C1(C)OC1CC=C(C)C (centres undefined),inactive
7,O=C1[C@H](Cc2ccc(O)cc2)N2C(=O)CCN(C(=O)NCc3ccccc3)[C@H]2CN1Cc1cccc2ccccc12,1.48 µM (active)
8,Nc1n[nH]c(N)c1N=Nc1ccc(O)cc1,6.51 µM (active)
9,COc1cc(O)c2c(c1)C1(OC2=O)C(C)=CC(=O)C1O (centres undefined),16.4 µM (active)
10,CC1(C)CC[C@]2(C(=O)O)CC[C@]3(C)C(=CCC4[C@@]5(C)C(=O)C[C@H](O)[C@@](C)(CO)C5CC[C@]43C)[C@@H]2C1 (some centres undefined),inactive
11,COc1cc(-c2nc(N[C@H](CO)Cc3ccccc3)ccc2C(=O)NCCOc2ccccc2)cc(OC)c1OC,25.9 µM (active)
12,CN(C)CCCCCCNC(=O)c1cccc(-c2cc(O)c3ncccc3c2)c1,3.26 µM (active)
13,CC(=O)O[C@@H]1CC(C)=C2[C@H]1[C@H](C)CC[C@H]2/C=C(\C)C(=O)O,16.4 µM (active)
14,CC(C)(C)c1ccc(-c2nc3ccccc3[nH]2)cc1,3.99 µM (active)

# Reference: PubChem BioAssay (NCATS)
